Screens as filed in PubChem.
PNC assembly inh: inhibitors of perinucleolar compartment assembly. PC3M PTB-GFP, PNC prevalence imaging, 16 h; stronger effect = lower value. activity change (PNC), negative = inhibition, % at 10 µM. actives 3.1% (n = 140,000);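 active means readout at or below -70, meaning at least 70% loss of cells showing the perinucleolar compartment, a nuclear body marking cancer cells; inconclusive means readout between -30 and a set limit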
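Read-out is percentage of cells bearing a perinucleolar compartment, from automated 20x imaging of fixed, Hoechst-stained PC3M PTB-GFP cells. Cells were seeded 4 h, then exposed 16 h to compound (23 nl of library stock) in duplicate plates.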
Tau fluor cs: counter-screen for tau fibril formation inhibitors; tau K18 P301L Alexa594 fluorescence, heparin fibrillization; Potency, µM (top dose mostly 57.7 µM); actives 0.93% (n = 280,000); further: nearly all actives have a fitted effect of over 55% in size
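Human K18 P301L tau (15 uM unlabeled plus 0.24 uM Alexa 594-labeled, final) in 100 mM sodium acetate pH 7 was mixed with compound and 20 uM heparin and incubated 6 hr at 37 C.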
Tau ThT inhib: blocks human tau fibril formation measured by thioflavin T; recombinant tau K18 P301L (four-repeat tau fragment), heparin-induced fibrillization, ThT fluorescence; Potency, µM (doses to about 57.4 µM), actives largely listed as inhibitors; actives 2.1% (n = 270,000); further: nearly all actives have a fitted effect of over 55% in size
Target sequence (P10636 561-689 P618L limits assumed): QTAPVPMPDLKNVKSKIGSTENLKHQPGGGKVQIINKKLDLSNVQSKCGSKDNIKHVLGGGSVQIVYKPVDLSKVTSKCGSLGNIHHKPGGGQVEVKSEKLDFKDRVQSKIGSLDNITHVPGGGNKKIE
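K18 P301L tau (15 uM + 0.24 uM Alexa 594-tagged), heparin 20 uM, NaOAc pH 7, 6 h 37 C; ThT 30 uM, 1 h RT, ex 450/em 510 nm.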
NPSR antag: blocks cAMP signaling of the human neuropeptide S receptor. CHO-NPSR cells, cAMP TR-FRET, antagonist mode. Potency, µM (series often up to 38.3 µM), usual class: inhibitors. actives 1% (n = 220,000); further: nearly all actives have a fitted effect of over 50% in size
Tau fibril FP: blocks human tau fibril formation measured by polarization; P10636; K18 P301L tau heparin fibrillization, Alexa594 FP, 6 h; Potency, µM (doses to about 57.7 µM), usual class: inhibitors; actives 0.39% (n = 280,000); AID 1468; further: nearly all actives have a fitted effect of over 55% in size
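Recombinant K18 P301L […], labeled with Alexa 594 at 0.24 uM over 15 uM unlabeled; heparin inducer 20 uM final; 37 C, 6 hr; FP endpoint.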
JMJD2E inh: JMJD2E (human) inhibition; B2RXH2; JMJD2E catalytic domain, FDH-coupled NADH fluorescence (FDH is formaldehyde dehydrogenase); Potency, µM (titrated, usually from 57.1 µM), hits mostly inhibitors; actives 1.6% (n = 230,000); AID 2147; active means well fitted inhibition curve with a large enough effect, not every such curve was filed as active; inconclusive means small, poorly fitted or top-dose-only effect, or another doubt; inactive means no such curve, though single readings can be large or run the other way; further: nearly all actives have a fitted effect of over 50% in size
Target sequence (B2RXH2 1-337 limits assumed): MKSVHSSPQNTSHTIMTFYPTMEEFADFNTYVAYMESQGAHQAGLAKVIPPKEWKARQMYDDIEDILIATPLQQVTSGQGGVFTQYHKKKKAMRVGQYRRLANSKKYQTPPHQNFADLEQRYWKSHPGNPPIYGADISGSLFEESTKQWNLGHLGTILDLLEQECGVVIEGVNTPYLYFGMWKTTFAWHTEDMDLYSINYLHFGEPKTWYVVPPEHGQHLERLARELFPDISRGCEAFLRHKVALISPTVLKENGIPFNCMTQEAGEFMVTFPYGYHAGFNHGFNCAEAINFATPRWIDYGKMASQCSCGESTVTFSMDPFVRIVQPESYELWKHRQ
Numbers stand for hits; - = inactive; ? = inconclusive; . = no result given; [ ] = dose if it differs, or a comment. Only some compounds are listed: those with a hit (about 5.1% of all), similar ones and a draw of the others. Unless noted, the call rests on the fitted dose curve; in most records, active means well fitted curve in the direction sought with a large enough effect; inconclusive means small, poorly fitted or top-dose-only effect, or another doubt; inactive means no such curve, though single readings can be large; an effect the other way counts as inactive or inconclusive.

SMILES	PNC assembly inh	Tau fluor cs	Tau ThT inhib	NPSR antag	Tau fibril FP	JMJD2E inh
O=S(=O)(Nc1cc(F)ccc1F)c1ccc2[nH]c3c(c2c1)CCCC3	.	11µM[quencher]	-	.	-	.
CCOC(=O)c1c(-c2ccc(Cl)cc2)csc1NC(=O)CNCc1ccco1	.	-	-	10µM	-	25.1µM
Cc1ccc(C(=O)NCCSc2c(C)[nH]c3ccccc23)cc1[N+](=O)[O-]	-	-	-	-	-	-
Cc1nn(-c2ccc(N3CCCCC3)nn2)c(C)c1CCC(=O)NCc1ccccc1	.	-	-	.	-	.
CCOc1cc(N2CCOCC2)c(OCC)cc1NC(C)C(=O)N1CCC(C)CC1 (centres undefined)	?	-	?	-	?	11.2µM
O=C1NC(=S)S/C1=C\c1ccc(SCc2ccccc2)o1	-	?	10µM	-	-	-
CC(=O)c1c(C)nc2cc(Cl)ccc2c1N	-95	-	-	-	-	-
CC1(OC(=O)CCc2ccccc2)C(=O)C=C2C=C(c3ccc(C#N)cc3)N(C3CCCC3)C=C2C1=O (centres undefined)	.	-[11.6 µM]	?	-	-[11.6 µM]	20µM
CCCCN(C)CCNC(=O)c1cc(=O)[nH]c2ccc(S(=O)(=O)N3CCCCCC3)cc12	.	-	-	.	-	.
Oc1ccc(N=Nc2n[nH]c(-c3ccccc3)n2)cc1	-	-	2.5µM	-	-	-
CCN1CCN(c2cc(C)c3cc(NC(=O)Cc4ccccc4OC)ccc3n2)CC1	-	-	-	-	?	?
CCOc1ccc(NC2C=CS(=O)(=O)C2)cc1 (centres undefined)	?	-	35µM	-	-	-
Cc1cccc(C)c1OCC(=O)N(Cc1ccccc1F)C1CCS(=O)(=O)C1 (centres undefined)	.	-	-	.	-	.
CCOc1cc(N2CCOCC2)c(OCC)cc1NC(=O)Cc1cccc(OC)c1	-	-	-	-	-	-
CCC1=NN=C(c2ccc(F)cc2)C(c2c[nH]c3ccccc23)N1O (centres undefined)	-100.0	-	-	-	-	-
COc1ccc(-c2oc(NC(C)=O)c(C#N)c2-c2ccc(OC)cc2)cc1	?	16µM[quencher]	?	-	?	-
Cc1cccc(NCc2nnc3n2CCCCC3)c1C	.	-	-	.	-	.
CC(C)(C)C1CCC(=NNc2nc3ccccc3[nH]2)CC1 (centres undefined)	.	?	?	-	-	?
CCOc1cc(CNc2ccc(N3CCOCC3)cc2)cc(Br)c1OCC	-113	?	?	-	-	-
O=C(Oc1ccc2c(=O)c(Oc3ccc4ccccc4c3)coc2c1)c1cncc(Br)c1	?	-	-	-	-	11µM
c1ccc2c(c1)CCN(C1=Nc3cccc4cccc1c34)C2	.	-	16µM	-	-	?
O=C(CSc1nc2ccccc2n1Cc1ccc(F)c(Cl)c1)N1CCN(c2ccc(F)cc2)CC1	.	-	-	.	-	.
O=C(Nc1ccc(N2CCN(C(=O)c3ccco3)CC2)cc1)c1ccc2c(c1)OCO2	-	-	?	-	-	-
COc1cccc(-c2ccc3c(N)c(C(=O)c4ccc(Br)cc4)sc3n2)c1	.	2.5µM[quencher]	4.5µM	.	?	.
CC(=O)c1ccc(C(=O)N(Cc2cccnc2)c2nc3c(Cl)cccc3s2)cc1	.	-	-	.	-	.
SMILES	PNC assembly inh	Tau fluor cs	Tau ThT inhib	NPSR antag	Tau fibril FP	JMJD2E inh
COc1ccccc1-n1c(SCC(=O)N2CCCC2)nc2cccnc21	-110.1	-	-	-	-	-
Fc1ccc(NC(=S)NC2CCN(Cc3ccccc3)CC2)cc1	.	-	-	-	-	-
CCOc1cc(CNc2ccc(N3CCN(C(C)=O)CC3)cc2)cc(Br)c1OC	?	?	?	-	-	?
CC(=O)N1N=C(c2cccs2)CC1c1ccc(C)o1 (centres undefined)	.	-	-	-	-	?
CC(C)C[C@H](NC(=O)c1[nH]cnc1C(=O)Nc1ccc(CNC(=O)OC(C)(C)C)cc1)C(=O)OC(C)(C)C	.	?	-	?	?	-
Cc1ccc(CN2C(=O)c3ccccc3Sc3ccc(C(=O)N4CCOCC4)cc32)cc1	.	-	-	.	-	.
COc1cccc(C2=CC(c3cccc(OC)c3OC(F)F)n3nnnc3N2)c1 (centres undefined)	-	-	-	-	?	-
CCN(CC)c1cc(C)c2cc(NC(=O)/C=C/c3ccccc3OC(C)C)ccc2n1	.	7.9µM[quencher]	?	.	?	.
COc1ccc(CN(C(C)=O)c2cccc(C)c2C)cc1	-107	-	-	-	-	-
Cc1ccc(Cn2c(CCNC(=O)c3cccc(C)c3)nc3ccccc32)cc1	.	-	?	.	-	.
Cc1ccc(Cl)cc1N1CCN(C(=O)c2ccc(CN3CCOCC3)cc2)CC1	?	-	-	-	-	-
O=C(Cc1ccc(F)cc1)NCc1ccc2c(c1)CCN2C(=O)c1ccc(F)cc1	.	-	-	.	-	.
Cc1cc(=O)n2[nH]c(-c3ccsc3-n3c(C)ccc3C)cc2n1	.	?	.	-	?	?
C=CCOc1c(Br)cc(CNc2ccc3[nH]c(=O)[nH]c3c2)cc1OCC	.	-	-	-	?	-
COc1cc(NS(=O)(=O)c2ccc3[nH]c4c(c3c2)CCCC4)cc(OC)c1OC	.	?	-	.	-	.
CC(=O)Nc1ccc(-c2csc(Nc3cccc(C)n3)n2)cc1	.	20µM[quencher]	?	-	-	-
CCOc1ccc(CNC(=O)C2Cc3ccccc3N2C(=O)CC)cc1 (centres undefined)	.	-	-	.	-	.
CCNc1ccccc(-c2ccc3ccccc3n2)c1=O	-	-	?	-	-	-
Cc1nc2ccc(N=NC3=C(O)CCCC3=O)cc2s1	-	-	12.6µM	-	-	-
CCOC(=O)c1c(NC(=O)c2nc(S(C)(=O)=O)ncc2Cl)sc(C(C)=O)c1C	.	?	22µM	.	?	.
O=S(=O)(c1cccc(-c2nnc(-c3ccc(Br)cc3)o2)c1)N1CCCCCC1	-	-	-	-	-	-
Cc1ccc(NC(=O)Cn2c(=O)ccc3cc(S(=O)(=O)N4CCC(C)CC4)ccc32)cc1Cl	.	-	?	.	?	.
COc1ccc(/C=C/C(=O)Nc2sc(C)c(C)c2C(=O)O)cc1	.	?	2.24µM	.	-	.
Cc1ccc(-c2cn3c4c(=O)n(C)c(=O)n(C)c4nc3n2-c2cccc(Cl)c2)cc1	.	-	-	.	-	.
Cc1sc2ncn(CC(=O)Nc3cccc(C(F)(F)F)c3)c(=O)c2c1S(=O)(=O)N1CCC(C)CC1	.	-	-	.	-	.
O=C(N/N=C/c1ccc([N+](=O)[O-])o1)c1cc2ccccc2o1	.	-	.	-	-	-
COc1cc(/C=N/NC(=O)c2cncc(Br)c2)cc([N+](=O)[O-])c1O	.	-	13µM	-[7.67 µM]	-	7.9µM
